An excerpt weighted towards active compounds, which were near 2.3% of everything screened.
MsrA act – bovine methionine sulfoxide reductase A activation | 360,000 tested, 0.3% active | activation, % at 10.6 µM | purified bovine MsrA, absorbance read-out; in the data active means activation above about 7.5%;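 further: 0% = vehicle and 100% = reference activator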
PP1 counter – counter-screen for PP5 inhibitors: inhibitors of human PP1-alpha. P62136. purified PP1alpha, OMFP fluorescence. inhibition, % at 6.7 µM. 320,000 tested, 0.9% active. AID 2235;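 active means inhibition above the mean inhibition of all tested compounds plus 3 SD, computed separately for each screening campaign, cut at about 15% in these data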
Target sequence (P62136 whole entry, looked up): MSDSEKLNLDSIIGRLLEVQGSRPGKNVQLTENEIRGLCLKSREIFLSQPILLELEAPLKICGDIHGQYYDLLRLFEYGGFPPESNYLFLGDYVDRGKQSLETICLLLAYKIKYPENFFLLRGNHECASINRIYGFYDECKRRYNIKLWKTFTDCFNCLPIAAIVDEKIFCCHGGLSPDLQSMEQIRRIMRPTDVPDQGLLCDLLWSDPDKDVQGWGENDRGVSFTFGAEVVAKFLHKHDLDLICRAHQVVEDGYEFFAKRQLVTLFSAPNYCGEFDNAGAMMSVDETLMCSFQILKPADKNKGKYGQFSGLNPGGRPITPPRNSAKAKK
ZTA counter – ZTA (EBV) inhibition in EBNA-1 counter-screen; ZTA-DNA binding, fluorescence polarization; inhibition, % at 11 µM; 320,000 tested, 0.15% active; in the data active means inhibition above about 33%
Target sequence (P03206 whole entry, looked up): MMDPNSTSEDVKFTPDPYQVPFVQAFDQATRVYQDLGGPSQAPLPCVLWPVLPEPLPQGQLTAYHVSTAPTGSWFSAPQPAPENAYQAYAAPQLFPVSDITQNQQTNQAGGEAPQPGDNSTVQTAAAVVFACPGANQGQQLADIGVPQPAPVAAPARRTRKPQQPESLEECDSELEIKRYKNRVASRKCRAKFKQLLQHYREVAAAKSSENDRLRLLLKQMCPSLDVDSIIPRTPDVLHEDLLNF
EBNA-1 inhibitor – blocks EBNA-1 binding to DNA; 300,000 tested, 0.34% active; EBNA-1 DNA binding, fluorescence polarization; inhibition, % at 14.8 µM; in the data active means inhibition above about 28%
MsrA inhibitor – inhibits bovine methionine sulfoxide reductase A; purified bovine MsrA, absorbance read-out; inhibition, % at 15.5 µM; 360,000 tested, 0.75% active; in the data active means inhibition above about 4.5%;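 further: 0% = vehicle wells with enzyme and 100% = reference inhibitor wells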
PP5 inh – inhibitors of human protein phosphatase 5 (PP5). inhibition, % at 6.7 µM. purified PP5c, OMFP substrate fluorescence. 320,000 tested, 0.18% active;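 active means inhibition above the campaign's mean inhibition across all tested compounds plus 3 SD, cut at about 9.5% in these data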;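 further: 0% = DMSO only and 100% = 100 µM cantharidin control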
PP5 conf – confirmation of human PP5 phosphatase inhibitors; Purified PP5, fluorogenic phosphatase substrate, fluorescence; AID 2331; 460 tested, 22% active; shares compounds with PP5 inh; inhibition, % at 6.7 µM; in the data active means inhibition above about 9.5%
PP1 counter 3x – PP1 phosphatase inhibition, counter-screen for PP5 inhibitors | shares compounds with PP5 inh | PP1 enzyme, fluorescent phosphatase substrate | inhibition, % at 6.7 µM | 460 tested, 4% active | AID 2355; in the data active means inhibition above about 16%
An asterisk follows results filed as active; . = no result shown.

SMILES	MsrA act	PP1 counter	ZTA counter	EBNA-1 inhibitor	MsrA inhibitor	PP5 inh	PP5 conf	PP1 counter 3x
O=C(CC1C(=O)NCCN1C(=O)Nc1ccc(F)cc1)Nc1ccc(F)cc1 (stereo unspecified)	-4	2	9	-2	0	9.7*	-5	-1
CC(C)Oc1cc(NC(=O)CS(=O)CC(=O)Nc2cccc(C(F)(F)F)c2)c(Cl)cc1Cl (stereo unspecified)	2	12	0	-21	3	13*	5	5
O=C(CCCN1CCN(c2ccccc2)CC1)c1ccc(F)cc1	0	.	.	.	2	.	.	.
COCCn1c(N)c(C(=O)NCc2cccs2)c2nc3ccccc3nc21	3	0	-8	-8	1	11*	5	4
O=C(Nc1ccccc1NC(=O)c1ccccc1F)c1ccccc1F	0	.	.	.	-1	.	.	.
CC1(C)C=Cc2c(ccc3c2OC[C@H](c2ccc(O)cc2O)C3)O1	1	4	6	.	0	9.6*	8	5
COc1cccc(NC(=O)C2C3C=CC(O3)C2C(=O)O)c1 (stereo unspecified)	-3	5	-14	4	-1	24*	2	18*
O=C(N/N=C/c1ccc(F)cc1)c1cc[n+]([O-])cc1	-1	-2	-14	-12	1	-1	.	.
Clc1ccc(-c2ccn[nH]2)cc1	-3	-6	6	3	1	0	.	.
O=S1(=O)N[C@@H](Cc2ccccc2)COc2cccc(N3CCN(Cc4ccccc4F)CC3)c21	-2	.	.	.	-1	.	.	.
CCCOc1ccc(C(=O)N/N=C/c2c[nH]c3ccc(Br)cc23)cc1	-9	4	16	1	2	12*	5	2
COc1ccccc1-n1c(C)nc2cc(C(=O)NCCN3CCOCC3)ccc21	-9	2	2	-1	1	-3	.	.
Cc1cccc(CC(=O)NCCS(=O)(=O)N2CCN(c3cccc(Cl)c3)CC2)c1	-1	1	3	0	-1	3	.	.
COCCNC(=O)C(=O)N/N=C/c1ccccc1C(F)(F)F	-1	0	-4	8	0	0	.	.
Cc1cccc(-n2nc3c(c2NC(=O)c2ccc(Br)o2)CSC3)c1	-4	12	1	-6	0	2	.	.
NS(=O)(=O)c1ccc(NC(=O)COC(=O)Cn2cnc3ccccc3c2=O)cc1	-10	.	.	.	0	.	.	.
O=C(/C=C/c1ccc(O)cc1)c1ccc(NC2=C(N3CCCCC3)C(=O)c3ccccc3C2=O)cc1	1	4	-4	2	3	9.9*	37*	1
Nc1c(C(=O)NCc2ccc3c(c2)OCO3)c2nc3ccccc3nc2n1CCCN1CCOCC1	1	4	7	-1	0	9.7*	13*	4
CC(C)(C)P(=O)(CO)c1ccccc1 (stereo unspecified)	-2	-2	-8	4	1	11*	-3	-4
Cc1[nH]n(-c2ccccc2)c(=O)c1C(C[N+](=O)[O-])c1ccc(F)cc1 (stereo unspecified)	-2	-1	13	4	0	13*	-1	-3
O=[N+]([O-])c1cc(/C=N/O)ccc1Sc1ccccc1	-3	2	-7	-26	2	10*	2	2
COC(=O)[C@]12C[C@H](CC(=O)NCCCN3CCCC3=O)C(=O)N(Cc3ccc4c(c3)OCO4)C1=C[C@H](COCc1ccccc1)O[C@@H]2C	.	.	.	.	0	.	.	.
O=C(C(=O)N1CCC(CNC(=O)c2sc3ccccc3c2Cl)CC1)c1cccs1	.	.	.	.	0	.	.	.
Cn1ncc(N=Cc2c(O)ccc3ccccc23)c1C(=O)N1CCOCC1	-2	1	-3	2	1	1	.	.
O=C(O)C1C2C=CC(O2)C1C(=O)Nc1ccc(S(=O)(=O)N2CCc3ccccc32)cc1 (stereo unspecified)	-2	3	-2	1	-2	17*	3	3
SMILES	MsrA act	PP1 counter	ZTA counter	EBNA-1 inhibitor	MsrA inhibitor	PP5 inh	PP5 conf	PP1 counter 3x
COc1ccc(-n2c(COc3ccc(C)cc3)nnc2SCc2ccc(C#N)cc2)cc1	-1	3	7	15	0	3	.	.
O=C(Cn1c(NCCO)nc2ccccc21)c1ccco1	-6	-5	-10	-6	0	10*	-5	-4
COc1ccc2[nH]cc(CCNC(=O)CCC3CCCCC3)c2c1	-2	-5	6	0	2	1	.	.
O=C(NC1(O)C(=O)c2ccccc2C1=O)c1ccc(C(F)(F)F)cc1	1	6	6	8	1	18*	38*	13
COc1ccccc1CC(=O)O/N=C(\N)Cc1cccc2ccccc12	2	5	7	11	1	12*	-2	-3
Cc1cccc(N/C(N)=N/c2nc3c(c(=O)[nH]2)CCCC3)c1	-4	-1	5	-15	2	13*	-8	-6
COc1ccc(CCC(=O)Nc2nnc(C(C)(C)C)s2)cc1	1	0	-3	2	-1	13*	0	-1
CC(C)OC(=O)c1cc(NC(=O)C2C3C=CC(O3)C2C(=O)O)cc(C(=O)OC(C)C)c1 (stereo unspecified)	-8	8	-1	5	-2	31*	-4	3
CCOc1cc(S(=O)(=O)n2cc(-c3ccc(F)cc3)c(N)n2)cc(OCC)c1OCC	0	6	-3	-7	-1	11*	5	0
C#CCOCCOCCOCCNc1nc(N2CCN(C(=O)CCCCCCCCCCNC(=O)[C@H](CCCCN)n3cc(CCCC(=O)O)nn3)CC2)nc(N2CCN(C(=O)CCCCCCCCCCNC(=O)[C@H](CCCCN)n3cc(CCCC(=O)O)nn3)CC2)n1	1	1	-3	5	.	-2	.	.
O=C(CN1C(=O)NC(c2ccccc2)(c2ccccc2)C1=O)Nc1cccnc1Cl	-3	-1	5	5	0	12*	-5	-4
CN1CCCCC(NC(=O)c2ccc(F)cc2)C1=O (stereo unspecified)	.	.	.	.	0	.	.	.
COC(=O)C1=C(C)N(C)C(=NCc2ccc3c(c2)OCO3)NC1c1ccc(F)cc1 (stereo unspecified)	.	.	.	.	0	.	.	.
CN1C=CC=C/C1=C1\SC(=S)N(C2CCCCC2)C1=O	-3	1	-15	1	0	9.7*	-1	-1
CC1=NN(c2ccccc2)C(=O)/C1=C/C=C/C=C/N(C)C	-1	3	-10	-17	0	10*	14*	12
Cc1cc(C2(c3ccc(O)c(C)c3)C(=O)Nc3ccccc32)ccc1O	-2	8	-4	-6	-1	16*	6	5
COCCn1c(N)c(C(=O)NCC2CCCO2)c2nc3ccccc3nc21 (stereo unspecified)	-2	4	-10	5	4	13*	15*	-4

Screening data as filed in PubChem.
